Among the test systems are RPMI-8226 leukemia; OVCAR-8 ovarian; OVCAR-5 ovarian; OVCAR-4 ovarian; SK-OV-3 ovarian; IGROV1 ovarian; OVCAR-3 ovarian; HS 578T breast; NCI/ADR-RES ovarian.
What all share (experiment): NCI-60 one-dose screen, 48 h (100 = growth as untreated, 0 = no growth, -100 = all killed)
Holding throughout (conditions): 10 µM

This is part of a sample that, as a whole, favours compounds with a hit. Of some 83,000 tested, about 20% had one in any assay.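 How to read the values: 0–100, growth inhibition (40 = 60% inhibited); 0, no net growth; -100 to 0, cell death (-40 = 40% of starting cells died; -100 = all dead).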 Values without a mark were called inactive. Active and inactive are the calls of the source. Rule for the calls: active = growth percent below 10; inactive = the rest.

Consider `COC1CC(Cn2cc(COc3ccc4ccc(=O)oc4c3)nn2)C(OCc2ccccc2)C(OCc2ccccc2)C1OCc1ccccc1` (configuration not stated), for which the growth in the assay with RPMI-8226 leukemia is 77.7%; with OVCAR-8 ovarian, 103%; with OVCAR-5 ovarian it was 111%; in the assay with OVCAR-4 ovarian it was 93.4%; in the assay on SK-OV-3 ovarian, 91.9%; in the assay on IGROV1 ovarian it was 107%. Moreover, the growth in the assay with OVCAR-3 ovarian is 125%; in the assay on HS 578T breast, 109%; in the assay with NCI/ADR-RES ovarian, 94.3%.

Take `O=C(Cn1cc(CSc2nnc3oc4ccccc4n23)nn1)Nc1ccc(Br)cc1`: the growth with RPMI-8226 leukemia is 93.2%; in the assay on OVCAR-8 ovarian it was 16%; in the assay with OVCAR-5 ovarian, 91.6%; in the assay on OVCAR-4 ovarian, 87%; in the assay on SK-OV-3 ovarian it was 53.8%; in the assay with IGROV1 ovarian it was 75%. Also, the growth was 87% in the assay with OVCAR-3 ovarian, 20.3% with HS 578T breast and 51.3% in the assay with NCI/ADR-RES ovarian.

For the compound `O=C(c1ccc(Cl)cc1)C1[C@H](c2ccccc2Br)[C@@H](c2ccccc2)NC12C(=O)Nc1ccccc12` (some centres not stated), the growth in the assay with RPMI-8226 leukemia was 12.3%; in the assay on OVCAR-8 ovarian, 27.4%; in the assay with OVCAR-5 ovarian, 4.22% (active); in the assay on OVCAR-4 ovarian, 25.9%; in the assay with SK-OV-3 ovarian, 35.9%; in the assay with IGROV1 ovarian it was 31.3%. In addition, the growth with OVCAR-3 ovarian is 10.5%; in the assay with HS 578T breast, 18%; with NCI/ADR-RES ovarian, -70% (active).

Consider `CN1CCN(c2ccc(C(=O)/C=C/c3ccc(C#N)cc3)cc2)CC1`, for which the growth was 5.21% (active) in the assay with RPMI-8226 leukemia; 92% with OVCAR-8 ovarian; 127% in the assay with OVCAR-5 ovarian; 85% in the assay with OVCAR-4 ovarian; 86.6% with SK-OV-3 ovarian; 68.1% in the assay on IGROV1 ovarian. For the same compound, the growth in the assay on OVCAR-3 ovarian was 79.9%; in the assay on HS 578T breast, 93.8%; with NCI/ADR-RES ovarian, 80.8%.

For `COC(=O)C(Cc1ccc(O)c(O)c1)NC(=O)C(CSC/C=C(\C)CCCC(C)CCCC(C)CCCC(C)C)NC(C)=O` (configuration not stated), the growth in the assay with RPMI-8226 leukemia is -5.06% (active); in the assay with OVCAR-8 ovarian, 10.8%; in the assay with OVCAR-5 ovarian it was 28%; in the assay on OVCAR-4 ovarian it was 19.7%; with SK-OV-3 ovarian, 41.7%; in the assay with IGROV1 ovarian, 17.4%. Further, the growth was 34.8% with OVCAR-3 ovarian, 25.5% in the assay on HS 578T breast and 73.8% with NCI/ADR-RES ovarian.

In the case of `COc1ccccc1[C@H]1C(C(=O)c2ccc(Cl)cc2)C2(N[C@@H]1c1ccccc1)C(=O)Nc1ccc(Cl)cc12` (some centres not stated), the growth in the assay with RPMI-8226 leukemia was 6.41% (active); in the assay on OVCAR-8 ovarian, 12.2%; in the assay on OVCAR-5 ovarian, -8.45% (active); with OVCAR-4 ovarian, 24%; with SK-OV-3 ovarian, 28.8%; in the assay on IGROV1 ovarian it was 22.1%. In addition, the growth with OVCAR-3 ovarian is 3.66% (active); in the assay with HS 578T breast, -2.19% (active); with NCI/ADR-RES ovarian, -65.5% (active).

Take `O=C1Nc2cc(-c3ccc(NC(=O)c4cccc([N+](=O)[O-])c4)cc3)ccc2/C1=C/c1ccc[nH]1`: the growth with RPMI-8226 leukemia is 82.9%; in the assay on OVCAR-8 ovarian it was 90.4%; with OVCAR-5 ovarian, 99.6%; with OVCAR-4 ovarian, 52.3%; in the assay on SK-OV-3 ovarian it was 115%; in the assay on IGROV1 ovarian, 95.7%. In addition, the growth in the assay on OVCAR-3 ovarian is 99.4%; with HS 578T breast, 108%; in the assay on NCI/ADR-RES ovarian, 89.5%.

As to `O=C(Nc1ccc(I)cc1F)c1cc(-c2ccc(F)cc2F)ccc1O`, the growth is -18.1% (active) with RPMI-8226 leukemia; 8.5% (active) with OVCAR-8 ovarian; 3.54% (active) with OVCAR-5 ovarian; 17.2% in the assay with OVCAR-4 ovarian; -10.6% (active) in the assay with SK-OV-3 ovarian; 22.7% in the assay with IGROV1 ovarian. Moreover, the growth in the assay with OVCAR-3 ovarian was -1.28% (active); in the assay with HS 578T breast, 2.66% (active); in the assay with NCI/ADR-RES ovarian, -8.34% (active).

As for `COc1ccc(-c2nc(S(=O)(=O)c3ccccc3)c(S(C)(=O)=O)o2)cc1`, the growth is -39.9% (active) with RPMI-8226 leukemia; -28.3% (active) with OVCAR-8 ovarian; -77.2% (active) with OVCAR-5 ovarian; -87% (active) in the assay on OVCAR-4 ovarian; 97.9% in the assay on SK-OV-3 ovarian; 77.2% with IGROV1 ovarian. For the same compound, the growth is -81.8% (active) with OVCAR-3 ovarian, 75.2% in the assay with HS 578T breast and 0.892% (active) in the assay on NCI/ADR-RES ovarian.

Regarding `O=C1NC(=NC23CC4CC(CC(C4)C2)C3)N/C1=C\c1ccc2ncsc2c1`, the growth is -14.7% (active) in the assay with RPMI-8226 leukemia; 10.5% with OVCAR-8 ovarian; -7.67% (active) in the assay with OVCAR-5 ovarian; 8.44% (active) in the assay with OVCAR-4 ovarian; 25.1% in the assay with SK-OV-3 ovarian; 4.69% (active) in the assay with IGROV1 ovarian. For the same compound, the growth in the assay with OVCAR-3 ovarian is -6.21% (active); in the assay with HS 578T breast, -0.802% (active); in the assay with NCI/ADR-RES ovarian it was -10.5% (active).

Turning to `O=C(c1ccc(Cl)cc1)C1[C@H](c2ccc(Br)cc2)[C@@H](c2ccccc2)NC12C(=O)Nc1ccc(Cl)cc12` (some centres not stated), the growth with RPMI-8226 leukemia was -15.4% (active); in the assay on OVCAR-8 ovarian it was -55% (active); in the assay with OVCAR-5 ovarian, -89.5% (active); in the assay with OVCAR-4 ovarian, 3.2% (active); in the assay with SK-OV-3 ovarian, 11.5%; in the assay on IGROV1 ovarian it was -72.4% (active). The growth was -88% (active) in the assay on OVCAR-3 ovarian, -14% (active) in the assay on HS 578T breast and -89.9% (active) in the assay with NCI/ADR-RES ovarian.

Turning to `COc1ccc(-c2ccc(/C=N/NC(=O)c3[nH]c4ccc(Br)cc4c3-c3ccccc3)o2)cc1`, the growth was 18.9% in the assay on RPMI-8226 leukemia; 37.1% with OVCAR-8 ovarian; 68.5% in the assay on OVCAR-5 ovarian; 44.2% in the assay with OVCAR-4 ovarian; 49.2% with SK-OV-3 ovarian; 64.6% with IGROV1 ovarian. Further, the growth in the assay on OVCAR-3 ovarian is 21.1%; in the assay on HS 578T breast, 28.5%; in the assay with NCI/ADR-RES ovarian, -22.8% (active).

Regarding `CC(=C(c1ccc(OCCN2CCCCC2)cc1)c1ccc(OCCN2CCCCC2)cc1)c1ccccc1`, the growth with RPMI-8226 leukemia is -31.3% (active); in the assay on OVCAR-8 ovarian, 53.5%; in the assay on OVCAR-5 ovarian, 46.3%; with OVCAR-4 ovarian it was 63.8%; with SK-OV-3 ovarian, 74.6%; with IGROV1 ovarian it was 60.7%. Besides, the growth with OVCAR-3 ovarian is 28.3%; in the assay with HS 578T breast, 29.5%; in the assay on NCI/ADR-RES ovarian, 51.6%.

For `COC(=O)CC1CC1C1Cc2c(nc(N(C)S(C)(=O)=O)nc2C(C)C)-c2ccc(F)cc21` (configuration not stated), the growth is 46% in the assay on RPMI-8226 leukemia; 80.6% with OVCAR-8 ovarian; 90% in the assay with OVCAR-5 ovarian; 82.3% with OVCAR-4 ovarian; 106% in the assay on SK-OV-3 ovarian; 81.4% in the assay on IGROV1 ovarian. In addition, the values for the growth in the assay with OVCAR-3 ovarian, in the assay on HS 578T breast and in the assay on NCI/ADR-RES ovarian were 97.5%, 84.6% and 71.8%, respectively.

In the case of `CC(C)C(=O)Nc1ccc(C(=O)NC(=S)Nc2ccc(C(=O)O)cc2)cc1`, the growth in the assay on RPMI-8226 leukemia is 128%; in the assay with OVCAR-8 ovarian, 111%; with OVCAR-5 ovarian, 96.6%; in the assay with OVCAR-4 ovarian, 111%; in the assay on SK-OV-3 ovarian it was 99.9%; in the assay with IGROV1 ovarian, 106%. For the same compound, the growth in the assay with OVCAR-3 ovarian was 91.1%; in the assay with HS 578T breast, 98.8%; in the assay on NCI/ADR-RES ovarian it was 104%.

Consider `CCC(C)S(=O)(=O)c1oc(-c2ccc(C)cc2)nc1S(=O)(=O)c1ccccc1` (configuration not stated), for which the growth in the assay with RPMI-8226 leukemia is -44.5% (active); with OVCAR-8 ovarian it was -65.8% (active); in the assay on OVCAR-5 ovarian, -91.3% (active); with OVCAR-4 ovarian it was -83.7% (active); in the assay with SK-OV-3 ovarian it was 65.5%; in the assay with IGROV1 ovarian it was -92.9% (active). For the same compound, the growth in the assay with OVCAR-3 ovarian was -81.1% (active); in the assay on HS 578T breast, -12.1% (active); in the assay with NCI/ADR-RES ovarian, -55.2% (active).

Turning to `O=c1nc(-c2ccccc2)cc(-c2cc3ccccc3nc2Cl)[nH]1`, the growth in the assay with RPMI-8226 leukemia is -29.4% (active); in the assay with OVCAR-8 ovarian, -68.1% (active); in the assay on OVCAR-5 ovarian it was 40.9%; in the assay on OVCAR-4 ovarian, 80.6%; in the assay with SK-OV-3 ovarian, 84.8%; with IGROV1 ovarian, 56.8%. Further, the results for the growth with OVCAR-3 ovarian, in the assay with HS 578T breast and in the assay with NCI/ADR-RES ovarian were 8.83% (active), 69.6% and -70.1% (active), respectively.

For the compound `CO[C@@H]1CSS[C@H]1Cn1nc(-c2ccc(Oc3ccccc3)cc2)c2c(N)ncnc21`, the growth with RPMI-8226 leukemia is 34.3%; in the assay with OVCAR-8 ovarian, 82.9%; in the assay with OVCAR-5 ovarian, 82.3%; in the assay with OVCAR-4 ovarian it was 67.3%; with SK-OV-3 ovarian, 30.2%; in the assay on IGROV1 ovarian, 80.4%. The growth is 104% in the assay with OVCAR-3 ovarian, 72.6% in the assay with HS 578T breast and 65.8% in the assay on NCI/ADR-RES ovarian.

These data come from PubChem BioAssay (NCI).
